Bioassay records (PubChem BioAssay)
This is a sample that favours compounds with a hit; in the whole collection about 19% have one here.
HepG2 tox – kills HepG2 cells in TGF-b inhibitor counter-screen. HepG2 CAGA-GFP viability, ATP luminescence, 18 h. Potency, µM (series often up to 46.1 µM), actives largely listed as cytotoxic. 410,000 compounds, 0.76% hits
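HepG2 CAGA-GFP cells (1000/well, DMEM with 1% FBS) received compound, then TGF-beta at 500 pg/mL final, and were incubated 18 hours at 37 degrees C. Viability was read by CellTiter-Glo luminescence. Media-only wells were set as complete cell-killing and DMSO as no toxicity.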
TDP1 cell CPT – growth inhibition of DT40 Tdp1-/-;hTDP1 cells with camptothecin (screen for TDP1 inhibitors). chicken DT40 Tdp1-/-;hTDP1 cells + 20 nM CPT, ATP luminescence, 48 h. Potency, µM (titrated, usually from 46.2 µM), hits mostly inhibitors. AID 686979. 420,000 compounds, 12% hits; note: nearly all actives have a fitted effect of over 55% in size
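Cell growth measured by CellTiter-Glo luminescence after a minimum 48 h, 37 C compound exposure with 20 nM CPT in Tdp1-knockout DT40 cells stably expressing hTDP1, seeded 400/well; qHTS titration format.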
S-ASM inh – inhibitors of human secretory acid sphingomyelinase; P17405; placental ASM, HMU-PC fluorogenic substrate, 60 min; Potency, µM (doses to about 57.5 µM), usual class: inhibitors; 340,000 compounds, 0.006% hits
Target sequence (P17405 47-631 limits assumed): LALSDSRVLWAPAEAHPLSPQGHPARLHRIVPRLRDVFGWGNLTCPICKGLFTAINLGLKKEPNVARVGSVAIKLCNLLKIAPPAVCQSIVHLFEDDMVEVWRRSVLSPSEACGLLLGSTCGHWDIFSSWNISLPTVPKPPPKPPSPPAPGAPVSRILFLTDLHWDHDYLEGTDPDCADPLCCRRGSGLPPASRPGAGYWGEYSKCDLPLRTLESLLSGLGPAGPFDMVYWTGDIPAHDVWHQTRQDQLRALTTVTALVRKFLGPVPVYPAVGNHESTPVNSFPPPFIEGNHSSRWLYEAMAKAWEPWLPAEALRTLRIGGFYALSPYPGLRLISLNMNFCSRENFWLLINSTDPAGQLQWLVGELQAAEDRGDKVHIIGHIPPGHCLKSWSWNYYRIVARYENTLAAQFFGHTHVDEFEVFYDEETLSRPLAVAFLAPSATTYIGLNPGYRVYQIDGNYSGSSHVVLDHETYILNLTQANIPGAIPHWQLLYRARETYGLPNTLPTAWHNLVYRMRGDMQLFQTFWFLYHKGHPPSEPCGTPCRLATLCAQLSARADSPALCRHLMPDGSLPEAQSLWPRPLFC
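Human placenta-derived ASM preincubated with compound 10 min at room temperature, then reacted with 9 uM (final) fluorogenic HMU-PC substrate for 60 min at 37 C. Stop solution raises pH to 10; fluorescence read at Ex 386/Em 447 nm.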
TGFb SMAD3 inh – inhibitors of TGF-b signaling. HepG2 CAGA-GFP TGF-b/SMAD3 reporter, GFP fluorescence, 18 h; TGF-beta stimulated, 500 pg/mL final. Potency, µM (top dose mostly 46.1 µM), usual class: inhibitors. 410,000 compounds, 1.2% hits; note: nearly all actives have a fitted effect of over 65% in size
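Inhibition was scored as loss of TGF-beta-induced (500 pg/mL final, 18 hours, 37 degrees C) GFP in HEPG2 cells carrying a CAGA-GFP reporter, in DMEM with 1% FBS. Well GFP was summed per cell; Activity was normalised to unstimulated and stimulated DMSO wells, then concentration-response fitting.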
DT40 TDP1 no CPT – qHTS for Inhibitors of human tyrosyl-DNA phosphodiesterase 1 (TDP1): qHTS in cells in absence of CPT. DT40 Tdp1-/- hTDP1 cells, no CPT, ATP luminescence, 48 h. Potency, µM (highest dose often 46.2 µM), actives largely listed as inhibitors. 420,000 compounds, 15% hits; note: nearly all actives have a fitted effect of over 55% in size
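A cellular qHTS used chicken DT40 cells lacking endogenous Tdp1 but carrying stably transfected human TDP1. Compounds were applied without camptothecin, and cell growth kinetics were judged by ATP-dependent luminescence after ≥48 hr.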
IL1B secr inh – blocks inflammasome-driven IL-1 beta release; AID 743279; THP-1 LPS/ATP IL-1B secretion, AlphaLISA, 16 h; stronger effect = lower value; 360,000 compounds, 4.7% hits; activity change, % at 57.5 µM; in the data active = activity change below about -50%; inconclusive = mostly about -30% to -49%
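THP-1 cells pretreated 1 hr with compounds (up to 57.5 uM final), then stimulated with LPS (250 ng/mL final) plus ATP (1.25 mM final); secreted IL-1B measured by AlphaLISA after 16 hr, decreased signal indicating inhibition.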
A number is an active result; 0 = inactive; ? = inconclusive; - = no result given. Unless noted, calls come from the whole dose curve; as a rule, active = well fitted curve in the direction sought with a large enough effect; inconclusive = small, poorly fitted or top-dose-only effect, or another doubt; inactive = no such curve, though single readings can be large; an effect the other way counts as inactive or inconclusive.

SMILES | HepG2 tox | TDP1 cell CPT | S-ASM inh | TGFb SMAD3 inh | DT40 TDP1 no CPT | IL1B secr inh
Cc1c(NC(=O)c2cccc(NC(=O)Cc3ccccc3Cl)c2)c(=O)n(-c2ccccc2)n1C | 0 | 0 | - | 0 | 0 | 0
CCc1nc2ccc(C(=O)N(CC)CCN(C)C)cn2c1N(C)CCCc1ccccc1 | 0 | ? | - | 0 | ? | ?
CC1(C)CC(NC(=O)C2CCCCC2)CC(C)(C)N1 | 0 | 0 | 0 | 0 | 0 | 0
COc1ccc(N2CCN(C(=O)c3ccc(Cn4c(=S)[nH]c5ccc(N6CCOCC6)cc5c4=O)cc3)CC2)cc1 | 0 | 23µM | 0 | 0 | 18µM | 0
CC(C)(C)C(=O)Nc1ccc(-c2cn3ccsc3n2)cc1 | 0 | 14µM | 0 | 0 | ? | 0
CCCC(=O)Oc1c(Sc2ccc(C)cc2)c(C)nn1-c1ccccc1 | 0 | 0 | - | 0 | 0 | -
O=C1CC2CC1C(C(=O)O)C2C(=O)O (stereo not given) | 0 | 0 | 0 | 0 | 0 | 0
COc1ccc2c(c1)C1=NN(/C(C)=C/C(C)=O)C(c3ccc(F)cc3)C1CC2 (stereo not given) | 0 | ? | 0 | 0 | ? | 0
CCc1ccc(NCCC(=O)c2ccc(Cl)cc2)cc1 | 0 | 21µM | 0 | 0 | 16µM | 0
CCCCCCCCCC[n+]1cccc2cc(Br)ccc21 | 0 | 0.63µM | - | ? | 1.3µM | -
N#Cc1ccc(OCC(O)CN2CCN(C(c3ccccc3)c3ccccc3)CC2)cc1 (stereo not given) | 0 | ? | 0 | 0 | 18µM | 0
CC12CCC(=O)C=C1C(F)CC1C2C(O)CC2(C)C1CCC2(O)C(=O)CO (stereo not given) | 0 | 0 | 0 | 0 | 0 | -
CCOc1ccc2[nH]c(=O)c(CN(Cc3cccs3)Cc3nnnn3C(C)(C)C)cc2c1 | 0 | 21µM | 0 | 0 | 16µM | ?
O=C1CCC(c2ccccc2)N1c1ccccc1 (stereo not given) | 0 | 0 | 0 | 0 | 0 | 0
Cc1ccc(Cn2c(=S)[nH]c3ccc(N4CCOCC4)cc3c2=O)o1 | 0 | ? | 0 | 0 | 16µM | ?
CCCCCCCCCCn1c2c(c(=N)c3c1CCC3)CCC2 | 0 | 0.26µM | ? | 13µM | 0.029µM | -96
Cc1cc(NS(=O)(=O)c2ccc(NC(=O)Cc3ccc([N+](=O)[O-])cc3)cc2)nc(C)n1 | 0 | 0 | 0 | 0 | 0 | 0
Cc1ccc(S(=O)(=O)c2nc(S(=O)(=O)c3ccc(C)cc3)c(NCCCOC(C)C)s2)cc1 | 0 | ? | - | 0 | 16µM | -
O=c1c2ccccc2c(-c2ccccc2)nn1-c1cc(Cl)cc(Cl)c1 | 0 | 0 | 0 | 0 | ? | 0
O=C(CCC(=O)Nc1ccc(Br)cc1)N/N=C/c1ccc(O)cc1 | 0 | 0 | 0 | 0 | ? | 0
Cc1[nH]c2ccc(C(=O)NCc3ccccn3)cc2c1C | 0 | 0 | 0 | 0 | 0 | ?
CCOC(=O)N1CCC2(CC1)C(C#N)=C(N)Oc1n[nH]c(CSc3ccc(C)cc3)c12 | 0 | 7.3µM | 0 | 0 | ? | 0
COc1cccc(C(=O)C2=NN(C(C)=O)CC2c2ccco2)c1 (stereo not given) | 0 | 0 | 0 | 0 | 0 | 0
Cc1ccc(S(=O)(=O)N2C[C@@]3(O)Cn4c(=O)ccc(=O)n4C[C@@]3(OC(=O)NCc3ccccc3F)C2)cc1 | - | 0 | - | - | 0 | ?
COc1ccc(OC)c(/C=N/NC(=O)c2ccncc2)c1 | 0 | 0 | 0 | 0 | 0 | 0
SMILES | HepG2 tox | TDP1 cell CPT | S-ASM inh | TGFb SMAD3 inh | DT40 TDP1 no CPT | IL1B secr inh
C(=C\c1nnc2c3ccccc3ncn12)/c1ccccc1 | 0 | 5.2µM | 0 | 0 | 4.6µM | 0
CC1CCN(CCCNS(=O)(=O)c2cc(Br)cc3c2N(C(=O)C2CC2)CC3)CC1 | 0 | 0 | 0 | 0 | 0 | 0
COc1cc(NC(=O)CCn2c(-c3ccccc3)cc(C(C)=O)c2C)cc(OC)c1 | 0 | ? | - | 0 | 13µM | -
Cc1cccnc1Nc1ncnc(N)c1[N+](=O)[O-] | 0 | 0 | 0 | 0 | 0 | 0
COc1c(Cl)cc(C(=O)N(Cc2ccc(C)o2)C2CCS(=O)(=O)C2)cc1Cl (stereo not given) | 0 | ? | - | 0 | 23µM | -
COc1ccc(CC(=O)N2N=C(c3ccncc3)CC2(O)C(F)(F)F)cc1 (stereo not given) | 0 | 5.2µM | 0 | 0 | 4.6µM | 0
COc1ccccc1Nc1ncnc2c1c(C)c(C)n2CCO | 0 | 0 | 0 | 0 | 0 | ?
COCCCNC(=O)Cc1ccc(S(=O)(=O)N2CCOCC2)s1 | 0 | 0 | 0 | 0 | 0 | 0
Cc1ccc(NC(=O)COC(=O)CCc2c(C)nc3nc(N)nn3c2C)cc1C | 0 | 0 | 0 | 0 | 0 | 0
CCN(CC)S(=O)(=O)c1ccc(N2CCOCC2)c(NC(=O)C2=COCCO2)c1 | 0 | ? | 0 | 0 | ? | 0
CCOCCCN1C(=O)c2ccccc2CC1(C)C(=O)NC1CCCCC1 (stereo not given) | 0 | 0 | - | - | 0 | -
COc1cccc(C(=O)Nc2ccccc2C(=O)OCc2cc(=O)n3nc(C)sc3n2)c1 | 0 | 0 | - | 0 | ? | -
Cc1cccc(-c2noc(-c3ccccc3C(=O)NCc3ccco3)n2)c1 | 0 | 21µM | 0 | 0 | 21µM | ?
COC(=O)c1cc(=O)n(-c2ccc(F)cc2)c(=Nc2ccc(F)cc2)s1 | 0 | 6.5µM | 0 | ? | 6.5µM | -105
CC(C)(C)NCCOCCOc1ccccc1-c1ccccc1 | 0 | 12µM | 0 | 0 | ? | 0
O=C1CCC(=O)N1CC(=O)N1CCCc2ccccc21 | 0 | 0 | 0 | ? | 0 | 0
CC(C)(C)n1ncc2c(=O)n(Cc3ccccc3Br)cnc21 | 0 | - | 0 | 0 | - | -
COCCN1C(=O)/C(=C/c2ccc(OCc3ccc(C(=O)O)cc3)c(OC)c2)SC1=Nc1ccccc1 | 0 | 23µM | 0 | 0 | 21µM | 0
